Assay results: PubChem BioAssay (NCATS)
Inconclusive results are not listed. Activity calls are given as the source filed them. Calls follow the shape of the dose curve; as a rule, active = well fitted curve in the direction sought with a large enough effect; inconclusive = small, poorly fitted or top-dose-only effect, or another doubt; inactive = no such curve, though single readings can be large; an effect the other way counts as inactive or inconclusive. Numbered stars: 1 amine (or outer) side, 2 acyl side, 3 side chain; on linkers, the order of the positions; unused ones are H or OH. Bridge positions count the residues as written; N and C are the ends. Square brackets hold non-standard residues; d marks the D form. Peptide text beside a SMILES is read from it. ξ: configuration not given here. Phe(3R-OH) = O=C([C@@H](N[*:1])[C@H](O[*:3])c1ccccc1)[*:2]; NMeTrp(4-OMe) = CN[C@@H](Cc1c[nH]c2cccc(OC)c12)C(=O)O; ξThr(3R)(O-yl) = C[C@@H](O[*:3])C(N[*:1])C(=O)[*:2]; NMeThr(3ξ) = CN[C@H](C(=O)O)C(C)O; NMeL = CN[C@@H](CC(C)C)C(=O)O; NMeV = CN[C@H](C(=O)O)C(C)C; ξIle = CC[C@H](C)C(N)C(=O)O; ξV = CC(C)C(N)C(=O)O

How the values were obtained:
[1] = HPAF-II 12hr Apoptosis Induction qHTS against the NCATS CANVASS Library (AID 1347358); also: 0% is about no effect
How it was run: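 Apoptosis in HPAF-II pancreatic cancer cells is scored as caspase 3/7 luminescence following a 12-hour exposure to an 11-point compound series.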

[2] = HPAF-II 18hr Apoptosis Induction qHTS against the NCATS CANVASS Library (AID 1347360); also: 0% is about no effect
How it was run: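 HPAF-II cells at 500/well were exposed for 18 h at 37 C to an 11-point compound series. Caspase-3/7 activity was read by Caspase-Glo luminescence after 15 min at RT.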

[3] = HEK293 12hr Apoptosis Induction qHTS against the NCATS CANVASS Library (AID 1347361); also: potency is read from the fitted curve at half-maximal effect; as to caspase activation: 0% is about no effect
How it was run: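 HEK293 cells (500/well) were exposed to an 11-point qHTS concentration series for 12 hours at 37 degrees C. Caspase-3/7 activity was then read by DEVD-substrate luciferase luminescence after 15 min at room temperature.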

[4] = molecular target: Luciferin 4-monooxygenase (Photinus pyralis) (UniProt P08659); assay: Firefly luciferase counterscreen qHTS: Assay Interference Panel against the NCATS CANVASS Library (AID 1347363); also: series mostly up to about 57 µM; 0% is about no effect
How it was run: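 Purified P. pyralis luciferase was added to compounds (11-point series) preincubated 15 min at room temperature with substrate containing 0.013 mM D-luciferin and 0.013 mM ATP; luminescence was read after 5 min.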

[5] = G06 Cancer Cell Toxicity qHTS against the NCATS CANVASS Library (AID 1347368); also: nearly all actives have a fitted effect of over 60% in size; also: potency is read from the fitted curve at half-maximal effect; as to activity change, negative = cytotoxic: series mostly up to about 46 µM; % is scaled to controls: 0 for no effect and ±100 for the full control effect
How it was run: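 Cytotoxicity toward canine glioma G06 cells is scored from cellular ATP via luminescence after 72 hr compound exposure at 500 cells/well.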

[6] = qHTS for Hypoxia signaling pathway (HIF-1) antagonists against the NCATS CANVASS Library (AID 1347374); also: nearly all actives have a fitted effect of over 60% in size; also: potency is read from the fitted curve at half-maximal effect;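 as to activity change, negative = inhibition: HRE-bla ME-180 cells stimulated with cobalt chloride to stabilize HIF-1alpha; series mostly up to about 38 µM; % is scaled to controls: 0 for no effect and ±100 for the full control effect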
How it was run: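 HRE-bla ME-180 cells (2,000/well, 0.5% dialyzed FBS) were pre-incubated 5 h, then given an 11-point compound series plus CoCl2 (60 uM solution as added) for 17 h at 37C. CCF4 β-lactamase read (ex 405, em 460/530 nm) after 2 h at RT.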

[7] = qHTS for Antimalaria activity screened against the NCATS CANVASS Library (AID 1347380); also: nearly all actives have a fitted effect of over 40% in size; also: potency is read from the fitted curve at half-maximal effect;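 as to activity change, negative = inhibition: Plasmodium falciparum strain Dd2 asexual parasites grown in red blood cells; series mostly up to about 29 µM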
How it was run: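 Growth inhibition of asexual erythrocytic P. falciparum Dd2 was quantified by SYBR Green DNA staining. Cultures grew 72 h with compound (11-point series) in hypoxic gas at 37C; lysis and staining lasted 18 h.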

[8] = qHTS for activators of Nrf2/ARE signaling pathway screened against the NCATS CANVASS Library (AID 1347391); also: nearly all actives have a fitted effect of over 60% in size; also: potency is read from the fitted curve at half-maximal effect; as to activation: 0% is about no effect
How it was run: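 Cells carrying an ARE-driven beta-lactamase reporter (HepG2 background) are dosed for 16 h, then stained with CCF4. Cell viability in the same wells is measured by CellTiter-Glo luminescence.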

[9] = ZIKV-mCherry secondary qHTS for Zika virus inhibitors (AID 1347158); also: top concentration of the series differs between compounds
How it was run: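 After overnight seeding at 37 °C, Vero cells receive compound and then ZIKV-mCherry (MOI 1). Following 48-72 h infection, cells are fixed, counterstained with Hoechst, and imaged; percent infected cells is derived from an mCherry intensity cut-off of 450 RFU.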

[10] = qHTS for inhibitors of Wild type Zika virus screened against the NCATS CANVASS Library (AID 1347396);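 also: ATP luminescence of surviving cells so rescue from viral cell killing; series mostly up to about 46 µM; % is scaled to controls: 0 for no effect and ±100 for the full control effect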
How it was run: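 Protection against wild-type Zika cytopathic effect is measured in African green monkey Vero 766 cells exposed to an 11-point compound series. Surviving cells are quantified by CellTiter Glo luminescence after 72 h.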

Sequence of Luciferin 4-monooxygenase (Photinus pyralis) (P08659 whole entry, looked up): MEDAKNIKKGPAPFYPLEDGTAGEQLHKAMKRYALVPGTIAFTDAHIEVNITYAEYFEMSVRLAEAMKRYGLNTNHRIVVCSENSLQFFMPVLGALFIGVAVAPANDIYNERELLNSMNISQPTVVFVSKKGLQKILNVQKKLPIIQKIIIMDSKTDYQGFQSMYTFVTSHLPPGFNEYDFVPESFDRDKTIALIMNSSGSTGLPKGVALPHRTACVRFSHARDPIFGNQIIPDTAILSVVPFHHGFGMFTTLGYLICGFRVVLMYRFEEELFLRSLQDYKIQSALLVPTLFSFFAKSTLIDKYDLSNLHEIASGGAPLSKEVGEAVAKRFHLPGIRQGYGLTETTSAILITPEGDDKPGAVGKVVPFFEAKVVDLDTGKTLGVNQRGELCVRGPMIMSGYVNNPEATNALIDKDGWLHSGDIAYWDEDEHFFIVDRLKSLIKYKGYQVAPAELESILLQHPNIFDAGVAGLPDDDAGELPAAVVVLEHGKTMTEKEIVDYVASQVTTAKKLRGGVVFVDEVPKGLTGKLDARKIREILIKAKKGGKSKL

C[C@@]12C[C@@H](C[C@H]3C(=O)O[C@@H](c4ccoc4)[C@H](OC(=O)c4ccccc4)[C@@H]31)OC2=O
inactive: Potency [1] | Potency [2] | Potency [3] | Potency [4] | Potency [5] | Potency [6] | Potency [7] | Potency [8]

O=C(OCc1cc(=O)n2nc(C3CC3)sc2n1)c1ccc(NC(=O)c2ccccc2F)cc1
inactive: Potency [9]

C/C=C/C=C/C1(O)C2C=C3C(=O)CC45C(=O)C(O)=C(C)C(=O)C4C1C1(C(=O)C(O)=C(C)C(=O)C351)C2C (centres undefined)
inactive: Potency [1] | Potency [2] | Potency [4] | Potency [5] | Potency [6] | Potency [8] | Potency [10]

O=C(O)[C@@]12CO[C@@]3(O)C4CCN(CC[C@H]31)[C@H]4c1c2[nH]c2ccccc12
inactive: Potency [1] | Potency [3] | Potency [4] | Potency [5] | Potency [6] | Potency [8] | Potency [10]

O=C(O)Cc1c[nH]c2ccccc12
inactive: Potency [1] | Potency [2] | Potency [3] | Potency [4] | Potency [8] | Potency [10]

COc1ccc2oc3c(OC)c(OC)c(OC)c(OC)c3c(=O)c2c1
inactive: caspase activation [1] 5.91% [at 9.19 µM] | caspase activation [2] 4.09% [at 9.19 µM] | caspase activation [3] 10.6% [at 9.19 µM] | activity change, negative = inhibition [4] -22.3% [at 11.5 µM] | activity change, negative = cytotoxic [5] -19.7% [at 9.19 µM] | activity change, negative = inhibition [7] -46.5% [at 5.73 µM] | activation [8] 5.78% [at 9.19 µM]

C[C@@H]1C(=O)[C@]23CC[C@H]1C[C@]21O[C@H]2C(C)(C)C=CC(=O)[C@@]23COC1=O
active: Potency [6] 23.6 µM
inactive: Potency [1] | Potency [2] | Potency [4] | Potency [5]

C[C@@H](CCC[C@]1(C)C(=O)C=C[C@]23C[C@H]4C[C@H](O[C@@]4(C)C2)C31)C(=O)N[C@@H](CO)C(=O)O (some centres undefined)
inactive: Potency [1] | Potency [2] | Potency [3] | Potency [5] | Potency [6]

O=Cc1ccc2n1C[C@@]1(OC2)O[C@H](CO)[C@@H](O)[C@@H]1O
inactive: Potency [1] | Potency [3] | Potency [4] | Potency [5] | Potency [6] | Potency [7] | Potency [8] | Potency [10]

CC1C(=O)C23CCC1C[C@@]21O[C@H]2C(C)(C)C=CC(=O)[C@@]23COC1=O (some centres undefined)
inactive: Potency [1] | Potency [2] | Potency [3] | Potency [4] | Potency [5] | Potency [6] | Potency [8] | Potency [10]

Cc1ccc(-c2nnc(Nc3ccc(S(N)(=O)=O)cc3)c3ccccc23)cc1S(=O)(=O)N1CCOCC1
inactive: Potency [9]

C[C@]12CC[C@]3(C1)[C@H](CC2=O)CC(OC(=O)c1ccccc1)[C@H]1[C@@](CO)(C(=O)O)CCC[C@@]13C (some centres undefined)
active: Potency [5] 10.5 µM | Potency [8] 18.6 µM
inactive: Potency [1] | Potency [2] | Potency [4] | Potency [10]

C=C[C@]1(C)CC[C@@H]([C@H](C)C(=O)/C=C/C(C)C)O1
inactive: Potency [1] | Potency [2] | Potency [3] | Potency [5] | Potency [6] | Potency [8] | Potency [10]

O=C(NCc1ccccc1Cl)c1ccc2c(O)c(S(=O)(=O)c3ccccc3)c(=O)[nH]c2c1
inactive: Potency [9]

COC1C(O)C(OC(N)=O)C(Oc2ccc3c(O)c(NC(=O)c4ccc(O)c(CC=C(C)C)c4)c(=O)oc3c2C)OC1(C)C (centres undefined)
inactive: Potency [1] | Potency [5] | Potency [8] | Potency [10]

CC[C@H](C)C(NC(=O)[C@@H](NC)C(C)C)C(=O)NC1C(=O)N(C)[C@@H](C(C)O)C(=O)N[C@@H](C(C)C)C(=O)N(C)[C@@H](CC(C)C)C(=O)NC(C(C)C)C(=O)N(C)[C@@H](C(C)C)C(=O)N(C)[C@@H](Cc2c[nH]c3cccc(OC)c23)C(=O)N[C@@H](C(C)C)C(=O)N[C@@H]([C@H](O)c2ccccc2)C(=O)N[C@@H](C(C)C)C(=O)O[C@@H]1C (stereo partly drawn) (H-[NMeV][ξIle][ξThr(3R)(O-yl)][NMeThr(3ξ)]V[NMeL][ξV][NMeV][NMeTrp(4-OMe)]V[Phe(3R-OH)]V; ester 3-C)
active: Potency [7] 3.75 µM
inactive: Potency [1] | Potency [3] | Potency [4] | Potency [8]

CC[C@@H]1C[C@@]2(CC)OC(=O)[C@@]3(CC)OC(=O)[C@@H]1[C@@H]23
inactive: Potency [1] | Potency [2] | Potency [4] | Potency [5] | Potency [6] | Potency [8] | Potency [10]

CC(O)/C=C/C1(O)C(C)(C)CC(O)CC1(C)O (centres undefined)
inactive: Potency [1] | Potency [2] | Potency [5] | Potency [6] | Potency [8] | Potency [10]

COc1ccc([C@@H]2c3cc(OC)c(OC)cc3C(=O)C(C)C2C)cc1OC (some centres undefined)
inactive: Potency [1] | Potency [2] | Potency [3] | Potency [5]

C=C(C)C(=O)O[C@H]1C[C@H](C)[C@@H](OC(C)=O)CC[C@@]2(C)O[C@@H]2[C@H]2OC(=O)C(COC(C)=O)=C12
active: Potency [3] 9.35 µM | Potency [5] 2.64 µM

C1=C2CCCN[C@@H]2[C@@H]2CCN3CCCC[C@@H]3[C@H](C1)C2
inactive: Potency [3] | Potency [5] | Potency [6] | Potency [8]
